{
  "source": "the antibiotic and cytotoxicity screens of Wong et al. (2023)",
  "note": "The campaign covered roughly 39,000 compounds. About 1,500 (3.8%) were called active. What follows is part of a selection rich in actives, with near analogues and random picks from the rest.",
  "data": [
    {"tested_on": "HSkMC (human skeletal muscle cells)", "test": "cytotoxicity call (relative viability < 0.9)", "details": "10 µM", "values": [
      {"smiles": "C[C@H](CO)N1C[C@H](C)[C@H](CN(C)C(=O)Nc2ccc3c(c2)OCO3)OCCCC[C@H](C)Oc2ccc(NS(=O)(=O)c3ccccc3)cc2C1=O", "cytotoxicity call": "inactive"},
      {"smiles": "COc1ccc(S(=O)(=O)N(C)C[C@@H]2Oc3ccc(NC(=O)Nc4cccc(C(F)(F)F)c4)cc3CC(=O)N([C@@H](C)CO)C[C@@H]2C)cc1Cl", "cytotoxicity call": "active"},
      {"smiles": "COc1ccccc1N1CCN(CC(O)COc2cccc3ccccc23)CC1", "note": "(stereo not given)", "cytotoxicity call": "inactive"},
      {"smiles": "COc1ccc(S(=O)(=O)Nc2ccc3c(c2)CC(=O)N([C@H](C)CO)C[C@@H](C)[C@@H](CN(C)Cc2ccc(Oc4ccccc4)cc2)O3)cc1", "cytotoxicity call": "active"},
      {"smiles": "C[C@@H]1CN([C@@H](C)CO)S(=O)(=O)c2ccc(C#C[C@@H](C)O)cc2O[C@H]1CN(C)C(=O)c1ccncc1", "cytotoxicity call": "inactive"},
      {"smiles": "C[C@H]1CCCCO[C@H](CN(C)C(=O)c2ccccc2)[C@@H](C)CN([C@@H](C)CO)C(=O)c2cc(NC(=O)c3ccccc3)ccc2O1", "cytotoxicity call": "inactive"},
      {"smiles": "C[C@H](CO)N1C[C@H](C)[C@H](CN(C)Cc2ccc(C(=O)O)cc2)Oc2ccc(NS(=O)(=O)c3cn(C)cn3)cc2C1=O", "cytotoxicity call": "inactive"},
      {"smiles": "Cc1ccc2nc([C@H](N)C(C)C)[nH]c2c1", "cytotoxicity call": "inactive"},
      {"smiles": "C[C@@H]1CN([C@H](C)CO)C(=O)c2cc(NS(=O)(=O)c3cn(C)cn3)ccc2O[C@@H]1CN(C)Cc1ccncc1", "cytotoxicity call": "inactive"},
      {"smiles": "C[C@@H]1CCCCO[C@H](CN(C)C(=O)Nc2cccc3ccccc23)[C@@H](C)CN([C@H](C)CO)C(=O)c2cc(NC(=O)CCC(F)(F)F)ccc2O1", "cytotoxicity call": "inactive"},
      {"smiles": "COc1ccc(NC(=O)Nc2ccc3c(c2)CC(=O)N([C@H](C)CO)C[C@H](C)[C@H](CN(C)Cc2ccc(-c4ccccc4)cc2)O3)cc1", "cytotoxicity call": "inactive"},
      {"smiles": "C[C@@H]1CN([C@@H](C)CO)C(=O)c2cccc(NC(=O)CCCCCC(=O)Nc3ccccc3N)c2O[C@@H]1CN(C)Cc1ccc(Cl)c(Cl)c1", "cytotoxicity call": "inactive"},
      {"smiles": "Cc1ccc(S(=O)(=O)Nc2ccc3c(c2)C(=O)N([C@@H](C)CO)C[C@H](C)[C@H](CN(C)Cc2ccccc2)OCCCC[C@@H](C)O3)cc1", "cytotoxicity call": "inactive"},
      {"smiles": "C[C@@H]1CN([C@H](C)CO)C(=O)c2cccc(NS(=O)(=O)c3ccc(Cl)cc3)c2O[C@@H]1CN(C)C(=O)Nc1ccc(C(F)(F)F)cc1", "cytotoxicity call": "active"},
      {"smiles": "COC1C=COC2(C)Oc3c(C)c(O)c4c(O)c(c5c(nc6cc(C)ccn65)c4c3C2=O)NC(=O)C(C)=CC=CC(C)C(O)C(C)C(O)C(C)C(OC(C)=O)C1C", "note": "(stereo not given)", "cytotoxicity call": "inactive"},
      {"smiles": "C[C@@H]1CN([C@H](C)CO)C(=O)c2cccc(NC(=O)Nc3ccc(C(F)(F)F)cc3)c2O[C@H]1CN(C)C(=O)Nc1ccc(C(F)(F)F)cc1", "cytotoxicity call": "inactive"},
      {"smiles": "C=c1cc(C)ccc1=C1NN=C(NC(C)=O)O1", "cytotoxicity call": "inactive"},
      {"smiles": "Cc1noc(C)c1NC(=O)Nc1cccc2c1O[C@@H](CN(C)C(=O)NC(C)C)[C@@H](C)CN([C@@H](C)CO)C2=O", "cytotoxicity call": "inactive"},
      {"smiles": "C[C@@H]1CN([C@H](C)CO)C(=O)c2cc(NC(=O)Nc3cccc4ccccc34)ccc2O[C@@H](C)CCCCO[C@H]1CN(C)Cc1ccc2c(c1)OCO2", "cytotoxicity call": "inactive"},
      {"smiles": "Cc1ccc(S(=O)(=O)Nc2ccc3c(c2)C(=O)N([C@H](C)CO)C[C@H](C)[C@@H](CN(C)C(=O)Cc2ccccc2)OCCCC[C@@H](C)O3)cc1", "cytotoxicity call": "inactive"},
      {"smiles": "Cc1noc(C)c1S(=O)(=O)Nc1ccc2c(c1)CC(=O)N([C@@H](C)CO)C[C@H](C)[C@H](CN(C)Cc1ccccc1)O2", "cytotoxicity call": "inactive"},
      {"smiles": "Cc1ccc(S(=O)(=O)N2C[C@H](O)COC[C@H]3O[C@@H](CC(=O)N[C@@H]4CCN(Cc5ccccc5)C4)CC[C@@H]32)cc1", "cytotoxicity call": "inactive"},
      {"smiles": "CC1(C)CC(=O)c2c(C(F)(F)F)nn(-c3ccc(C(N)=O)c(O[C@H]4CC[C@H](N)CC4)c3)c2C1", "cytotoxicity call": "inactive"},
      {"smiles": "C=CCC[C@@H](Cc1ccc(F)cc1)C(=O)O[C@H](CNC(=O)[C@@H](CC=C)CC(=O)N[C@@H](CO)Cc1ccccc1)c1ccccc1", "cytotoxicity call": "inactive"},
      {"smiles": "CC(C)NC(=O)Nc1ccc2c(c1)C(=O)N([C@@H](C)CO)C[C@H](C)[C@@H](CN(C)Cc1ccc(Cl)c(Cl)c1)OCCCC[C@@H](C)O2", "cytotoxicity call": "inactive"},
      {"smiles": "CN(C)CCc1cc(Br)c(OCCCNC(=O)/C=C/c2cc(Br)c(OCCN3CCCC3)c(Br)c2)c(Br)c1", "cytotoxicity call": "active"},
      {"smiles": "NC(=O)c1cn([C@@H]2O[C@H](CO)[C@@H](O)[C@H]2O)c2ncnc(N)c2c1=O", "cytotoxicity call": "active"},
      {"smiles": "CO[C@H]1CN(C)C(=O)c2ccc(NC(=O)C3CCOCC3)cc2OC[C@H](C)N(Cc2cccnc2)C[C@@H]1C", "cytotoxicity call": "inactive"},
      {"smiles": "C[C@@H]1CCCCO[C@H](CN(C)CC2CC2)[C@H](C)CN([C@@H](C)CO)C(=O)c2cc(NC(=O)Nc3cccc4ccccc34)ccc2O1", "cytotoxicity call": "inactive"},
      {"smiles": "Cc1noc(C)c1NC(=O)Nc1ccc2c(c1)C(=O)N([C@@H](C)CO)C[C@@H](C)[C@@H](CN(C)Cc1ccc(Oc3ccccc3)cc1)O2", "cytotoxicity call": "inactive"},
      {"smiles": "C[C@@H]1CCCCO[C@@H](CN(C)Cc2ccc(C(F)(F)F)cc2)[C@H](C)CN([C@H](C)CO)C(=O)c2cc(NC(=O)Nc3ccc4c(c3)OCO4)ccc2O1", "cytotoxicity call": "active"},
      {"smiles": "CN(C)CC#Cc1ccc([C@@H]2[C@@H](CO)N3CCCCN(C(=O)CN(C)C)C[C@@H]23)cc1", "cytotoxicity call": "inactive"},
      {"smiles": "C[C@@H]1CN([C@@H](C)CO)C(=O)c2cc(NC(=O)NC3CCCCC3)ccc2O[C@@H]1CN(C)Cc1ccc(-c2ccccc2)cc1", "cytotoxicity call": "active"},
      {"smiles": "C[C@@H]1CN([C@H](C)CO)C(=O)c2cc(NS(=O)(=O)c3ccc(F)cc3)ccc2O[C@H]1CN(C)Cc1ccc(Oc2ccccc2)cc1", "cytotoxicity call": "inactive"},
      {"smiles": "COCC(=O)Nc1ccc2c(c1)C(=O)N(C)C[C@@H](OC)[C@@H](C)CN(Cc1cccc(F)c1)[C@@H](C)CO2", "cytotoxicity call": "inactive"},
      {"smiles": "C[C@@H]1CCCCO[C@@H](CN(C)C(=O)NC2CCCCC2)[C@H](C)CN([C@@H](C)CO)C(=O)c2cc(NC(=O)CCC(F)(F)F)ccc2O1", "cytotoxicity call": "inactive"},
      {"smiles": "C[C@H]1CN([C@@H](C)CO)C(=O)Cc2cc(NC(=O)Nc3ccc(C(F)(F)F)cc3)ccc2O[C@H]1CN(C)Cc1ccc(C(F)(F)F)cc1", "cytotoxicity call": "active"},
      {"smiles": "COc1cccc(C#Cc2ccc([C@H]3[C@H](CO)N4C(=O)CN(S(=O)(=O)c5ccccc5C)C[C@@H]34)cc2)c1", "cytotoxicity call": "inactive"},
      {"smiles": "O=C(C[C@@H]1C[C@@H]2c3cc(NC(=O)C4CCOCC4)ccc3O[C@@H]2[C@H](CO)O1)NCCN1CCCCC1", "cytotoxicity call": "inactive"},
      {"smiles": "C[C@@H]1CN([C@H](C)CO)S(=O)(=O)c2ccc(C#C[C@@H](C)O)cc2O[C@H]1CN(C)C", "cytotoxicity call": "inactive"},
      {"smiles": "Cn1nnc2c1CCN(C(=O)CS(C)(=O)=O)[C@@H]2COCC1CC1", "cytotoxicity call": "inactive"},
      {"smiles": "C[C@@H]1CN([C@H](C)CO)C(=O)c2cc(NC(=O)Nc3cccc4ccccc34)ccc2O[C@@H](C)CCCCO[C@@H]1CN(C)Cc1ccc2c(c1)OCO2", "cytotoxicity call": "active"}
    ]}
  ]
}
